# Compounds without any hit were thinned out: in the full panel of roughly 83,000, 20% have a hit.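 Note: values are percent growth. 100 is the growth of untreated cells, values between 100 and 0 indicate rising inhibition; between -100 and 0 indicates cell death.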 Values without a mark were called inactive. Active and inactive are the calls of the source. How the source made its calls: active means growth percent below 10; inactive means the rest.
# What was measured:
# Assay in all cases: NCI-60 one-dose screen, 48 h (100 = growth as untreated, 0 = no growth, -100 = all killed)
# Conditions in all cases: 10 µM
# NCI-H23 lung = tested on: NCI-H23 lung
# NCI-H226 lung = tested on: NCI-H226 lung
# NCI-H322M lung = tested on: NCI-H322M lung
# NCI-H460 lung = tested on: NCI-H460 lung
# NCI-H522 lung = tested on: NCI-H522 lung
# A549/ATCC NSCLC = tested on: A549/ATCC NSCLC
# 786-0 renal = tested on: 786-0 renal
# COLO 205 colon = tested on: COLO 205 colon
# DU-145 prostate = tested on: DU-145 prostate
# K-562 leukemia = tested on: K-562 leukemia
# MALME-3M melanoma = tested on: MALME-3M melanoma
# MDA-MB-231 breast = tested on: MDA-MB-231 breast
# RXF 393 renal = tested on: RXF 393 renal
# SF-268 CNS = tested on: SF-268 CNS
# SF-295 CNS = tested on: SF-295 CNS
# SF-539 CNS = tested on: SF-539 CNS
# UACC-257 melanoma = tested on: UACC-257 melanoma
# M14 melanoma = tested on: M14 melanoma
# HOP-62 NSCLC = tested on: HOP-62 NSCLC
# HOP-92 NSCLC = tested on: HOP-92 NSCLC
Compound,growth (NCI-H23 lung) [%],growth (NCI-H226 lung) [%],growth (NCI-H322M lung) [%],growth (NCI-H460 lung) [%],growth (NCI-H522 lung) [%],growth (A549/ATCC NSCLC) [%],growth (786-0 renal) [%],growth (COLO 205 colon) [%],growth (DU-145 prostate) [%],growth (K-562 leukemia) [%],growth (MALME-3M melanoma),growth (MDA-MB-231 breast) [%],growth (RXF 393 renal) [%],growth (SF-268 CNS) [%],growth (SF-295 CNS) [%],growth (SF-539 CNS) [%],growth (UACC-257 melanoma) [%],growth (M14 melanoma) [%],growth (HOP-62 NSCLC) [%],growth (HOP-92 NSCLC) [%]
CCNCCCCNCCCCNCCCCNCCCCNCC,49.5,134,42.1,76.1,87.3,54.4,150,69.1,82.1,61,-12.6% (active),109,81.7,138,62.3,122,30.7,66.9,–,–
COc1ccc(OC)c(/C=C2\CCc3ccccc3C2=O)c1,62.7,76.5,70,13.9,22.5,42.6,46.9,–,55.5,18.3,63.4%,52.9,60.3,56.3,32,26,75.3,15,–,–
O=[N+]([O-])c1ccc(O)c(S(=O)(=O)O)c1,103,102,126,109,104,106,104,122,110,–,127%,88.7,117,114,102,100,99.3,109,–,–
CC(=O)c1ccc(C(C)(C)C)cc1,95.7,98.4,–,106,99.6,101,100,–,105,103,102%,107,95.2,102,97.6,94.3,97.2,–,91.9,80.6
C=CCc1cc(C(C)=O)cc(OC)c1O,108,109,–,97.8,102,95.8,104,118,105,107,–,92.1,95.5,96.8,119,125,99,105,122,125
CN(C)c1nc2c([nH]1)c(=O)n(C)c(=O)n2C,99.8,81.2,105,103,73.1,92.2,105,–,116,96.5,101%,107,–,105,104,107,87.8,108,–,–
Cc1cc(Cc2cc(C)c(N)cc2N)c(N)cc1N,86.6,81.7,–,101,89.4,85.2,104,92.8,105,101,95.2%,83.9,103,90.9,104,103,85.3,101,88.1,91.4
CS(=O)CC1=NC(=N)N=C1CS(C)=O (stereo not given),100,102,–,106,99.9,97.5,102,117,111,99.4,98%,–,107,106,98.1,99.5,86.6,105,100,103
C=CC(=O)OCCCCCCCC,105,98.9,117,102,–,99.8,104,107,102,103,108%,109,120,102,104,99.5,96.7,104,–,–
CC(=O)NC(N)=S,103,103,–,105,95.6,96.1,105,120,107,121,–,115,105,110,101,107,101,127,110,89.7

# From PubChem BioAssay (NCI)
